For 26 compounds, growth inhibition results are on record in PubChem BioAssay (NCI).

Compounds without any hit were thinned out: in the full panel of roughly 79,000, 15% have a hit. Activity calls are given as the source filed them. Cut-off read from the data, not from the text of the source: active = growth inhibition above about 70%; inactive = the rest.

A short description of assay [1]: NCI Yeast Anticancer Drug Screen. Data for the rad50 strain (AID 155).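 Note: 0% = growth of vehicle-only cultures of the same strain.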 The settings on record: S. cerevisiae rad50 strain growth inhibition; at 50.0 µM; stronger effect = higher value. The gist of the method:
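Cells are treated with compound, grown, and their growth is then scored against vehicle-only cultures of the same repair-deficient yeast strain.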

Assay [2] in a line: NCI Yeast Anticancer Drug Screen. Data for the mec2-1 strain (AID 157). Particulars: S. cerevisiae mec2-1 strain, at 50.0 µM, stronger effect = higher value. The gist of the method: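 Readout is yeast growth inhibition, normalised to vehicle-treated controls, in the mec2-1 strain exposed to compound.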
Assay [3] can be described thus: NCI Yeast Anticancer Drug Screen. Data for the mlh1 rad18 strain (AID 175). The settings on record: S. cerevisiae mlh1 rad18 strain growth inhibition; at 50.0 µM; stronger effect = higher value. An outline of the steps: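 Test agents were incubated with a yeast strain of defined genotype (DNA damage repair defect). Inhibition of growth was derived by comparison with vehicle-exposed cultures.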

Assay [4] can be described thus: NCI Yeast Anticancer Drug Screen. Data for the sgs1 mgt1 strain (AID 161).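 Note: 0% = growth of cultures given vehicle only.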 Particulars: S. cerevisiae sgs1 mgt1 strain, at 50.0 µM, stronger effect = higher value. An outline of the steps:
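Compounds are added to genetically altered yeast, and growth is compared with cultures given vehicle alone to give percent inhibition.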

The nature of assay [5]: NCI Yeast Anticancer Drug Screen. Data for the bub3 strain (AID 167). The settings on record: S. cerevisiae bub3 mutant strain, at 50.0 µM, stronger effect = higher value. The gist of the method: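 Part of a panel of yeast mutants defective in DNA damage repair or cell cycle regulation. Each strain is grown with compound, and inhibition is calculated relative to solvent-treated cultures.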

The nature of assay [6]: NCI Yeast Anticancer Drug Screen. Data for the cln2 rad14 strain (AID 165).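 Note: 0% = growth equal to vehicle treated cultures.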 The settings on record: S. cerevisiae cln2 rad14 strain, at 50.0 µM, stronger effect = higher value. An outline of the steps: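 Relative to vehicle controls, growth inhibition of compound-treated cln2 rad14 yeast was recorded.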

Regarding `Cc1ccc(CNc2cccc([N+](=O)[O-])c2)cc1`, the growth inhibition was 8.6% (inactive) in assay [1], -13.6% (inactive) in assay [2] and 1.8% (inactive) in assay [3].
Take `N#C/C(=C\c1ccc(-c2ccccc2)cc1)C(N)=O`: the growth inhibition was 32% (inactive) in assay [1], 8.6% (inactive) in assay [2] and 27.6% (inactive) in assay [3].
As for `O=C(O)c1cn(C2CC2)c2cc(N3CCNCC3)c(F)cc2c1=O`, the growth inhibition in assay [1] was 8.9% (inactive); in assay [4], -13.1% (inactive); in assay [5], -19.5% (inactive); in assay [3] it was -0.35% (inactive).
For the compound `C=CCNC1=C2C[C@@H](C)C[C@@H](OC)[C@@H](OC(=O)CCCN)[C@H](C)/C=C(\C)[C@@H](OC(N)=O)[C@H](OC)/C=C\C=C(/C)C(=O)NC(=CC1=O)C2=O`, the growth inhibition is -5.15% (inactive) in assay [1], 14.2% (inactive) in assay [4], 13.2% (inactive) in assay [6] and 4.6% (inactive) in assay [3].
For `CS(=O)(=O)c1ccc(NN)c(S(C)(=O)=O)c1`, the values for the growth inhibition in assay [1], in assay [2] and in assay [3] were -9.4% (inactive), -10.3% (inactive) and 11.8% (inactive), respectively.
`O=C(CCCCCCCCCCBr)OCc1ccccc1`: the growth inhibition was -34.2% (inactive) in assay [1] and 5.9% (inactive) in assay [3].
Consider `N#[N+]c1ccc2c(S(=O)(=O)O)cccc2c1O`, for which the values for the growth inhibition in assay [1], in assay [2] and in assay [3] were -17.9% (inactive), -16.2% (inactive) and -25.7% (inactive), respectively.
The corresponding values for `Cc1nc2c(Cl)c(Cl)ccc2s1` are 3.6% (inactive), -20.9% (inactive) and 24.2% (inactive).
In the case of `COc1ccc(/C=C2/NC(=S)N=C2Cl)cc1`, the growth inhibition was -6.9% (inactive) in assay [1]; 4.3% (inactive) in assay [4]; -0.45% (inactive) in assay [6]; 18.1% (inactive) in assay [5]; -29% (inactive) in assay [3].
Take `O=C1CC(c2ccccc2)NCCCCN2CC(CN1)C(C(O)c1ccccc1)C2=O` (stereo unspecified): the growth inhibition is -20.4% (inactive) in assay [1]; -39.4% (inactive) in assay [4]; 8.95% (inactive) in assay [6]; -44.6% (inactive) in assay [5]; -49% (inactive) in assay [3].
`COc1ccc(-c2cc(=O)c3ccc(O)cc3o2)cc1`: the growth inhibition is 7.55% (inactive) in assay [1], -13.3% (inactive) in assay [2] and 38% (inactive) in assay [3].
Take `COc1cc(-c2cc(=O)c3ccc(O)cc3o2)cc(OC)c1OC`: the values for the growth inhibition in assay [1], in assay [2] and in assay [3] were 10.1% (inactive), -32.4% (inactive) and 2.2% (inactive), respectively.
With `COc1ccc(-c2coc3ccc4ccccc4c3c2=O)cc1OC`, the results for the growth inhibition in assay [1] and in assay [3] were 16% (inactive) and 7.25% (inactive), respectively.
As to `Nc1ccccc1SC1CC(=O)N(c2cccc3ccccc23)C1=O` (stereo unspecified), the growth inhibition in assay [1] is -19.6% (inactive); in assay [2], -7.6% (inactive); in assay [3], -12.8% (inactive).
`O=C1c2cccnc2-c2nccc3ccnc1c23`: the growth inhibition in assay [1] was 75% (active); in assay [4], 63% (inactive); in assay [6] it was 45.6% (inactive); in assay [5], 57.5% (inactive); in assay [3] it was -37.7% (inactive).
Consider `COc1ccc(NC(=S)N(C)C)cc1`, for which the growth inhibition in assay [1] was 19.5% (inactive); in assay [2] it was -11% (inactive); in assay [3] it was 3.1% (inactive).
As to `CCOC(=O)c1sc(N)c(C(=O)OCC)c1C`, the growth inhibition was -38.2% (inactive) in assay [1] and -20.1% (inactive) in assay [3].
Regarding `O=C1c2ccccc2-c2c1c1ccccc1c(=O)n2-c1cccnc1`, the growth inhibition in assay [1] is 63.5% (inactive); in assay [6] it was 32.3% (inactive); in assay [5], 6% (inactive); in assay [3] it was -9.05% (inactive).
For the compound `CCOc1ccc(N=c2ssc(SC)c2-c2ccccc2)cc1`, the growth inhibition is 3.4% (inactive) in assay [1], -10.8% (inactive) in assay [2] and 20.5% (inactive) in assay [3].
As for `Cc1ccc2nc3c(nc2c1)-c1cccc2cccc-3c12`, the figures for the growth inhibition in assay [1] and in assay [3] were -18.6% (inactive) and -12.4% (inactive), respectively.
For the compound `N#C/C(=C1C=C(Br)/C(=N\O)C=C\1Cl)c1ccc(Cl)cc1`, the growth inhibition was 30.9% (inactive) in assay [1], 4.55% (inactive) in assay [2] and 27.7% (inactive) in assay [3].
With `O=C(/C=C(\[O-])c1ccccc1)CCCCCCC(=O)/C=C(\[O-])c1ccccc1.O=C(/C=C(\[O-])c1ccccc1)CCCCCCC(=O)/C=C(\[O-])c1ccccc1.O=C(/C=C(\[O-])c1ccccc1)CCCCCCC(=O)/C=C(\[O-])c1ccccc1.[La+3].[La+3]`, the growth inhibition in assay [1] is -2.3% (inactive); in assay [4], 5.5% (inactive); in assay [5] it was 12.3% (inactive); in assay [3], -10.1% (inactive).
For `CC(=Nc1ccncc1)C(C)=Nc1ccncc1`, the growth inhibition was 89.7% (active) in assay [1]; 89.8% (active) in assay [4]; 88.8% (active) in assay [6]; 89.8% (active) in assay [5]; 88.7% (active) in assay [3].
Turning to `O=C1c2ccccc2C(=O)c2c1cccc2N1C(=O)C=CC1=O`, the growth inhibition in assay [1] is 51.2% (inactive); in assay [3], 63.7% (inactive).
Turning to `COc1ccc(C(C#N)N2CCOCC2)cc1` (stereo unspecified), the growth inhibition in assay [1] was 17.8% (inactive); in assay [2] it was -11.7% (inactive); in assay [3] it was 5.35% (inactive).
As for `CCCCC1C(=O)N(c2ccc(S(=O)(=O)Nc3ccccn3)cc2)N(c2ccc(O)c(C(=O)O)c2)C1=O` (stereo unspecified), the growth inhibition in assay [1] is 21.8% (inactive); in assay [6], 23.2% (inactive); in assay [5] it was 34.6% (inactive); in assay [3], 8.85% (inactive).
